The values that follow come from PubChem BioAssay (NCATS).

The experiment is described as follows: qHTS profiling of the MIPE4 collection as inhibitors of Plasmodium falciparum (HB3) proliferation (AID 743347).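 Note: plate controls were DMSO vehicle wells for no effect and artemisinin wells for full effect.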 Particulars: P. falciparum HB3 in erythrocytes, SYBR Green DNA, 72 h; at 28.5 µM (top of the series) unless noted. The method in brief:
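Erythrocytes infected with P. falciparum (0.3% parasitemia, 2.5% hematocrit) incubated with compounds 72 h at 37 C, 5% CO2. Lysis with saponin/Triton buffer containing SYBR Green I, overnight at room temperature in the dark; DNA fluorescence (485/535 nm) normalised to 0.29 uM artemisinin and DMSO.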
In the case of `C[C@@H]1C[C@H]2[C@@H]3CCC4=CC(=O)C=C[C@]4(C)[C@@]3(F)[C@@H](O)C[C@]2(C)[C@@]1(O)C(=O)CO`, the growth, % of control was 9.35%.

As for `N#Cc1c(N(CC(=O)O)CC(=O)O)sc(C(=O)O)c1CC(=O)O`, the growth, % of control was 105%.

With `CCCCCCCCCCCCCC(=O)N[C@H](CO)[C@H](O)c1ccc([N+](=O)[O-])cc1`, the growth, % of control is 24.3%.

The compound `C=C1c2cccc(O)c2C(O)=C2C(=O)[C@@]3(O)C(O)=C(C(N)=O)C(=O)[C@@H](N(C)C)[C@@H]3[C@@H](O)[C@H]12` came in with a growth, % of control of 15.6%.

Compound `CCC(=C(CC)c1ccc(O)cc1)c1ccc(O)cc1` yielded a growth, % of control of 90.8%.

On to `CC1(C)[C@H]2CC[C@]3(C)[C@@H](C(=O)C=C4[C@@H]5C[C@@](C)(C(=O)O)CC[C@]5(C)CC[C@]43C)[C@@]2(C)CC[C@@H]1O`, for which the growth, % of control was found to be 87.6%.

`CN1CCc2c(n(Cc3ccc(C(=O)NO)cc3)c3ccccc23)C1`: the growth, % of control was 4.11%.

Compound `Cc1[nH]c(C=C2C(=O)Nc3ccc(S(=O)(=O)N(C)c4cccc(Cl)c4)cc32)c(C)c1C(=O)N1CCN(C)CC1` yielded a growth, % of control of 4.63%.

`CCC(C)SSc1ncc[nH]1` (stereo unspecified) returned a growth, % of control of 92.3%.

`O=C(O)C1=CC(O)C(O)[C@H](O)C1` (stereo partly specified) registered a growth, % of control of 51.8%.

Turning to `CC(=O)OCC(=O)[C@@]12OC(C)(C)O[C@H]1C[C@H]1[C@@H]3C[C@H](F)C4=CC(=O)C=C[C@]4(C)[C@@]3(F)[C@@H](O)C[C@@]12C`, the growth, % of control is 61.2%.

Compound `CN(C)c1ccc(-c2nc3ncc(Cl)c(N4CCN(CC(=O)Nc5nccs5)CC4)c3[nH]2)cc1` yielded a growth, % of control of 2.92%.

`CCCCC(F)(F)[C@@]1(O)CC[C@H]2[C@H](CC(=O)[C@@H]2CCCCCCC(=O)O)O1`: the growth, % of control worked out at 83%.

As to `CC(C)CN(C[C@H](O)[C@H](Cc1ccccc1)NC(=O)O[C@H]1CCOC1)S(=O)(=O)c1ccc(N)cc1`, the growth, % of control came to 42.8%.

The compound `Cc1cc2nc3c(=O)[nH]c(=O)nc-3n(CC(O)C(O)C(O)CO)c2cc1C` (stereo unspecified) gave a growth, % of control of 17.8%.

For the compound `Nc1ncnc2c1ncn2[C@@H]1O[C@H](CO)[C@@H](O)[C@@H]1O`, the growth, % of control amounted to 6.56%.

Regarding `C#CCN(C)CC1=Cc2ccccc2Oc2ccccc21`, the growth, % of control came to 25.1%.

On to `O=C(c1ccc(C(=O)N2CCC(N3CCCC3)CC2)c(Nc2ccccc2)c1)N1CCC(N2CCCC2)CC1`, for which the growth, % of control is 82.3%.

In the case of `NS(=O)(=O)c1cc(Cl)c(Cl)c(S(N)(=O)=O)c1`, the growth, % of control worked out at 98.5%.

`CC(C)c1onc(-c2c(Cl)cccc2Cl)c1COc1ccc(C=Cc2cccc(C(=O)O)c2)c(Cl)c1` gave a growth, % of control of 67.3%.

In turn, `CC1(C)C(N(O)C(=O)Nc2ccc(Cl)cc2)N(c2ccc(Cl)cc2)C(=O)N1CC(=O)NN=CC=Cc1ccc([N+](=O)[O-])o1` (stereo unspecified) showed a growth, % of control of 7.55%.

Turning to `COc1cc2nccc(Oc3ccc(NC(=O)Nc4cc(C)on4)c(Cl)c3)c2cc1OC`, the growth, % of control was 3.73%.

On to `COc1c(C)c2c(c(O)c1CC=C(C)CCC(=O)O)C(=O)OC2`, for which the growth, % of control was found to be 7.33%.

For `CC(C)=CCCC(C)=CCCC(C)=CCCC(C)=CCCC(C)=CCCC(C)=CCCC(C)=CCCC(C)=CCCC(C)=CCO`, the growth, % of control is 100%.

`COc1cc([C@@H]2c3cc4c(cc3[C@@H](O[C@@H]3O[C@@H]5CO[C@@H](C)O[C@@H]5[C@H](O)[C@@H]3O)[C@H]3COC(=O)[C@H]23)OCO4)cc(OC)c1O` gave a growth, % of control of 4.48%.

In the case of `C[C@H]1[C@H](O)O[C@@H]2O[C@@]3(C)CC[C@@H]4[C@H](C)CC[C@@H]1[C@@]24OO3`, the growth, % of control amounted to 11.1%.
